Screening results: PubChem, several laboratories
CYP2C19 inhib – inhibitors of human CYP2C19 | inhibition, % at 5 µM | 96,000 compounds, 21% hits | P33261 | AID 778 | CYP2C19 Supersomes, luciferin-H EGE luminescence, 30 min;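 active means CYP2C19 inhibition above a set limit at 5 µM in the primary screen, cut at about 50% in these data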
Target sequence (P33261 whole entry, looked up): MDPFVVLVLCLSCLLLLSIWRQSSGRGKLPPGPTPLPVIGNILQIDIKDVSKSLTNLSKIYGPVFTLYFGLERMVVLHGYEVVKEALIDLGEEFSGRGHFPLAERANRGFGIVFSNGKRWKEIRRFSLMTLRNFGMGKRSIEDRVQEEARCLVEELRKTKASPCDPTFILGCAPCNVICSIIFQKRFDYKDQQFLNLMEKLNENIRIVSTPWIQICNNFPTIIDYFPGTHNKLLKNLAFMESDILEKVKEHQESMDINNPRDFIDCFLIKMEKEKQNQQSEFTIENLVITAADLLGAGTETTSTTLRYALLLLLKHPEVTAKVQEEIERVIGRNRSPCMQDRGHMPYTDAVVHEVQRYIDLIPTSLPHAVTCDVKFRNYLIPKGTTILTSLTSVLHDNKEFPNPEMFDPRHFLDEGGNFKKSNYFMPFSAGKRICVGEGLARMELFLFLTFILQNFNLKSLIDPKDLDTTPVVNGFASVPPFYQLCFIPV
PostGolgi ctrl – inhibits growth of the yeast control strain; efflux-deficient yeast background strain, growth absorbance A615, 16 h; inhibition, % at 10 µM; 98,000 compounds, 5% hits; AID 738
PostGolgi yeast – growth inhibition of a yeast mutant, post-Golgi transport screen; AID 739; post-Golgi transport phenotypic cell assay; 98,000 compounds, 0.9% hits; inhibition, % at 10 µM;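 further: yeast cells grown in 1536-well plates; yeast grown about 18 h at 30C before absorbance read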
CYP2C19 activ – activators of human cytochrome P450 2C19 | AID 1025 | 96,000 tested, under 10 active | P33261 | activation factor at 5 µM | recombinant CYP2C19, luciferin-H EGE luminescence; active compounds read high; 0 = fully inhibited enzyme, 1 = untreated enzyme;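 active means activation factor of at least 2 at 5 µM in the primary screen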
CYP2C9 activ – activators of human CYP2C9; P11712; 96,000 compounds, 1.4% hits; activation factor at 5 µM; recombinant CYP2C9, luciferin-H conversion, luminescence; active compounds read high; factor 1 = untreated enzyme, 0 = blocked;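 active means activation factor of 2 or more for CYP2C9 at a 5 µM dose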
CYP2C9 inh – human CYP2C9 inhibition; CYP2C9 Supersomes, luciferin-H conversion, luminescence; P11712; AID 777; 96,000 compounds, 20% hits; inhibition, % at 5 µM;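 active means blocking of liver enzyme CYP2C9 beyond about 50% at 5 µM, limit read from the data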
Large screens that a line does not name were inactive. Compounds with a hit are over-represented: about 32% of the library has one in this group of screens. Unless noted, no stated cut-off is given here; in the data, active means inhibition above about 30%; inactive means the rest.

COC(=O)C1=C(C)NC2=C(C(=O)CCC2)C1c1cn(Cc2ccc(Cl)cc2Cl)nc1-c1ccccc1 (centres undefined)	CYP2C19 inhib 52.8, CYP2C9 inh 73.0
CCn1c(SCC(=O)n2nc(C)cc2C)nnc1-c1ccc2c(c1)OCO2	none
C/C(=N\NC(=O)c1nn(C)cc1Br)c1cccc(NC(=O)C2CCCC2)c1	none
COC(=O)c1ccc(NC2(C#N)C(=O)Nc3ccccc32)cc1 (centres undefined)	CYP2C19 inhib 52.4, CYP2C9 inh 70.7
CC1=C(C)[N+](=O)C2CCCCC2N1[O-] (centres undefined)	none
COc1ccc(OCC(O)CN2C(=O)NC(C)(C)C2=O)cc1 (centres undefined)	none (no result: CYP2C19 inhib, CYP2C19 activ, CYP2C9 activ, CYP2C9 inh)
CCOC(=O)N(CC)OC(=O)Nc1ccc(Cl)cc1	CYP2C19 inhib 77.6, CYP2C9 inh 57.9
COC(=O)c1ccccc1NC(=O)CN1CCC(NC(=O)c2ccc(C)cc2)CC1	CYP2C19 inhib 88, CYP2C9 inh 67
CC(NS(=O)(=O)c1ccccc1)C(c1cccs1)N1CCN(c2ccccc2)CC1 (centres undefined)	PostGolgi ctrl 39
Cc1cccc(NC(=O)c2cccc(Cn3cc(Br)c([N+](=O)[O-])n3)c2)c1C	none
Cc1ccc(/C(C#N)=C\c2cn(C)c3ccccc23)cc1	CYP2C19 inhib 80.1, PostGolgi ctrl 34.0, CYP2C9 inh 92.1
O=C(NCc1ccco1)c1cc2ccc(O)cc2oc1=O	CYP2C19 inhib 96.6, CYP2C9 inh 92.6
CCCCOCCCNC(=O)c1ccc(OC)cc1	CYP2C19 inhib 58
CC1CC(C)CN(CC(=O)N2CCCc3c2c(=O)oc2ccc(OCc4ccccc4)cc32)C1 (centres undefined)	CYP2C19 inhib 75, CYP2C9 inh 85
O=c1c2c3nc4ccccc4nc3n(CC3CCCO3)c2ncn1CCc1ccccc1 (centres undefined)	none
CCc1cc2c(=O)n(CC)c(SC(C)C(=O)Nc3c(C)n(C)n(-c4ccccc4)c3=O)nc2s1 (centres undefined)	none
CN1CCC2(CC1)Nc1nc(SCc3ccc(Cl)cc3)nn1C1=C2CN(C)CC1	none
Cc1cc(NC(=O)/C=C/c2ccccc2)no1	none
COCCCn1c(SCc2ccccc2)nc2cc(OC)c(OC)cc2c1=N	CYP2C19 inhib 54, CYP2C9 inh 64
C=CCn1c(SCC(=O)Nc2cc(C)on2)nc2sc(CC)cc2c1=O	CYP2C9 inh 72.1
CCCCn1c(=NC(=O)c2ccco2)c(C(=O)OCC)cc2c(=O)n3ccccc3nc21	none
O=C(CN1C(=O)c2cccc3cccc1c23)NCc1ccc2c(c1)OCO2	CYP2C19 inhib 68.0, CYP2C9 activ 4
CNC(=O)CSc1nc(N)c2c3c(sc2n1)CCC3	none
Cc1cccc(N2CCN(C(=O)c3ccccc3NC(=O)C3CC=CCC3C(=O)O)CC2)c1 (centres undefined)	none
Cc1cc(C)c2[nH]c(=O)c(CN(Cc3ccco3)C(=O)C3CCCO3)cc2c1 (centres undefined)	none
CC(SCc1cn2cc(Cl)ccc2n1)C(=O)O (centres undefined)	none
COc1ccc(/C=C2\C(=O)N(Cc3ccc(F)cc3)CC(=O)N2Cc2ccccc2)cc1	CYP2C19 inhib 72, CYP2C9 inh 88
CS(=O)(=O)N(CC(=O)Nc1cccnc1)c1ccc2c(c1)OCO2	CYP2C19 inhib 58.4
COc1ccc(N2C(=O)C3CCCN3C2c2cccc(Br)c2)cc1 (centres undefined)	CYP2C9 inh 52
Cc1cc(C)cc(NC(=O)C/C(N)=N/O)c1	none
CCOC(=O)c1ccc(NS(=O)(=O)c2cnc[nH]2)cc1	CYP2C9 inh 98.4
CC1=C(C)CC(C(=O)c2ccccc2)C(C(=O)O)C1 (centres undefined)	none
O=C(NCCS(=O)CCNC(=O)C(F)(F)F)C(F)(F)F	none
O=c1[nH]ncn2cccc12	none
CC1CC(C)CN(CCCNC(=O)CCNC(=O)Cn2ccc3ccccc3c2=O)C1 (centres undefined)	none
Cc1ccc(Cn2ccc(=O)c(OCc3c(Cl)cccc3Cl)c2C)cc1	CYP2C19 inhib 65, PostGolgi ctrl 48
COc1ccc(C(=O)Nc2ccccc2)cc1S(=O)(=O)Nc1cc(C)on1	none
Cc1ccnc(NC(=O)c2ccc(N3C(=O)CCC3=O)cc2)c1	none
COc1ccc(S(=O)(=O)N2CCN(C(=O)c3cccs3)CC2)cc1	CYP2C19 inhib 93.6
O=C(NC1CCCC1)C1CCC(=O)N1CCc1ccccc1 (centres undefined)	CYP2C9 inh 54
O=C1CNC(=O)/C1=C/c1ccc(O)cc1	none
COc1cc(NC(=O)c2ccc(Br)o2)c(C(=O)O)cc1OC	none
CCS(=O)CCSc1nc2ccccc2s1 (centres undefined)	none
Cc1ccc(N(CC(=O)Nc2ccc3c(c2)OCCO3)S(=O)(=O)c2c(C)noc2C)cc1	none
O=C(CSc1ncnc2c1oc1ccccc12)OCc1ccccc1	none
COc1cc(NC(=O)CN2c3cccc4cccc(c34)S2(=O)=O)cc(OC)c1OC	none
Cc1ccc(S(=O)(=O)C2CCOC2=O)cc1 (centres undefined)	none
OC(CN1CCCCC1)Cn1c(C(F)(F)F)nc2ccccc21 (centres undefined)	none
Cc1cc(C)n(C(=O)c2cccc(S(=O)(=O)N3CCOCC3)c2)n1	CYP2C19 inhib 59
COc1cc(NS(=O)(=O)N2CCCC2)cc(OC)c1OC	none
CCOC(=O)N1CCN(CC(O)COc2ccccc2C(C)CC)CC1 (centres undefined)	PostGolgi yeast 50
Cc1ccc(S(=O)(=O)N(CC(=O)N2CCC(C(N)=O)CC2)Cc2ccc(F)cc2)cc1	none
Cc1ccc(S(=O)(=O)N(CCO)c2cc3c(s2)CCCC3)cc1	CYP2C19 inhib 99
O=c1nc(-c2ccccc2)cc(C(F)(F)F)[nH]1	CYP2C9 inh 51
COc1ccccc1-c1nnc(SCC(=O)OC(C)C)o1	CYP2C19 inhib 59
CCc1ccc(C(=O)c2ccccc2C(=O)O)s1	none
C=CCN1C(=O)C(O)(CC(=O)c2ccc(N)cc2)c2ccccc21 (centres undefined)	CYP2C19 inhib 60
Clc1ccccc1-c1nc(N/N=C/c2cccnc2)c2ccccc2n1	CYP2C9 inh 69
Fc1ccccc1NC(=S)NCCc1ccccc1	CYP2C19 inhib 80
Cc1ccc2c(C)c(C(=O)Nc3cccnc3)oc2c1	CYP2C9 inh 52
Cc1ccc(NC(=O)N2CCc3ccccc3C2)cc1	CYP2C19 inhib 92.9
CCOC(=O)C(Oc1ccc(=O)n(-c2ccccc2)n1)C(C)=O (centres undefined)	CYP2C19 inhib 56
CCCCCCCCNc1ncnc2ccccc12	CYP2C19 inhib 78.7, PostGolgi yeast 44.1, CYP2C9 inh 81.6
Cc1c(Br)cc(-c2nnco2)cc1Br	CYP2C9 activ 2.9
COc1ccc(CCN2C(=O)CC(Sc3ncccc3C(=O)O)C2=O)cc1OC (centres undefined)	none
O=C(Cn1ccc2ccccc2c1=O)NCCC(=O)Nc1ccc2c(c1)OCCO2	none
O=C(NCc1ccc2c(c1)OCO2)C1CCC(CNS(=O)(=O)c2ccccc2)CC1 (centres undefined)	none (no result: CYP2C19 inhib, CYP2C19 activ, CYP2C9 activ, CYP2C9 inh)
CCNC(=O)COC(=O)c1ccc(S(=O)(=O)N2CCCCCC2)cc1	none
COc1ccccc1N1CCN(C(CNS(=O)(=O)c2cccs2)c2cccnc2)CC1 (centres undefined)	CYP2C19 inhib 57
Cc1onc(-c2ccccc2)c1C(=O)NCc1ccco1	none
O=C(COc1ncnc2c(Cl)cc(Cl)cc12)NC1CCCCCC1	none
COc1cc(NC(=O)c2nccnc2C(=O)O)cc(OC)c1	none
